According to PMC5540273 (PLoS ONE, 2017):

Experiments:
Details in all cases: concentration: 1 μM,replicates: in singlicate; n = 1
MAPKAPK5 = system: MAPKAPK5
MARK1 = system: MARK1
MARK2 = system: MARK2
MARK3 = system: MARK3
MARK4 = system: MARK4
MAST1 = system: MAST1
MEK1 = system: T1, MEK1
T1 construct: gene MAP2K1

MEK2 = system: T2, MEK2
T2 construct: gene MAP2K2

MEK3 = system: T3, MEK3
T3 construct: gene MAP2K3

MEK4 = system: T4, MEK4
T4 construct: gene MAP2K4

MEK5 = system: T5, MEK5
T5 construct: gene MAP2K5

MEK6 = system: T6, MEK6
T6 construct: gene MAP2K6

MELK = system: MELK
MERTK = system: MERTK
MET = system: MET
MINK = system: T7, MINK
T7 construct: gene MINK1

MKK7 = system: MKK7
MKNK1 = system: MKNK1
MKNK2 = system: MKNK2
MLCK = system: T8, MLCK
T8 construct: gene MYLK3
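Note: KINOMEscan kinase panel screen.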

Row | Structure (SMILES) | %Inh (MAPKAPK5) [%] | %Inh (MARK1) [%] | %Inh (MARK2) [%] | %Inh (MARK3) [%] | %Inh (MARK4) [%] | %Inh (MAST1) [%] | %Inh (MEK1) [%] | %Inh (MEK2) [%] | %Inh (MEK3) [%] | %Inh (MEK4) [%] | %Inh (MEK5) [%] | %Inh (MEK6) [%] | %Inh (MELK) [%] | %Inh (MERTK) [%] | %Inh (MET) [%] | %Inh (MINK) [%] | %Inh (MKK7) [%] | %Inh (MKNK1) [%] | %Inh (MKNK2) [%] | %Inh (MLCK) [%]
1 | C[C@@H](Oc1cc(-n2cnc3cc(-c4ccncc4)ccc32)sc1C(N)=O)c1ccccc1Cl [GSK479719] | 0 | 0 | 100 | 1 | 12 | 0 | 0 | 0 | 0 | 37 | 21 | 0 | 0 | 86 | 52 | 0 | 0 | 0 | 28 | 0
2 | O=C(NOCC1CC1)c1cc(Br)c(F)c(F)c1Nc1ccc(I)cc1Cl | 0 | 0 | 13 | 0 | 0 | 0 | 31 | 58 | 15 | 0 | 20 | 0 | 0 | 0 | 0 | 9 | 0 | 10 | 5 | 0
3 | CN1CCN(CCCNc2nccc(-c3c(-c4ccc(F)cc4)nn4cc(C(N)=O)ccc34)n2)CC1 [GW622475] | 0 | 9 | 15 | 0 | 21 | 0 | 0 | 18 | 0 | 12 | 42 | 0 | 91.9 | 49 | 32 | 71 | 0 | 10 | 0 | 0
4 | Cn1ccc2ncnc(Oc3ccc(NC(=O)Nc4cccc(C(F)(F)F)c4)c(Cl)c3)c21 | 0 | 0 | 6 | 0 | 0 | 0 | 0 | 25 | 0 | 6 | 30 | 30 | 0 | 85 | 17 | 4 | 32 | 16 | 19 | 12
5 | N#Cc1cccc(C(=O)NC2CCN(c3ccnc(Nc4ccc(F)cc4)n3)C2)c1 (stereo not shown) [GSK1379708] | 0 | 0 | 0 | 0 | 16 | 0 | 0 | 0 | 0 | 17 | 12 | 0 | 0 | 49 | 18 | 0 | 0 | 0 | 0 | 0
6 | Cc1cccc(-c2nc(Nc3ccncc3)c3sccc3n2)n1 [GW869641] | 9 | 23 | 34 | 20 | 30 | 23 | 25 | 20 | 32 | 35 | 58 | 10 | 36 | 0 | 28 | 77 | 16 | 0 | 0 | 10
7 | Cn1ccc2ncnc(Oc3ccc(NC(=O)Nc4cnn(C(C)(C)C)c4)c(Cl)c3)c21 | 0 | 10 | 6 | 0 | 16 | 0 | 0 | 15 | 3 | 0 | 18 | 0 | 16 | 65 | 35 | 70 | 0 | 4 | 78 | 0
8 | CC(C)S(=O)(=O)N1CCN(Cc2ccc3c(c2)nc(NC(=O)c2ccsc2)n3C[C@H](O)c2ccccc2)CC1 [GW635815] | 0 | 6 | 34 | 43 | 18 | 0 | 0 | 0 | 0 | 9 | 91.9 | 0 | 28 | 83 | 20 | 60 | 0 | 7 | 0 | 0
9 | CCn1c(-c2nonc2N)nc2cncc(Br)c21 [SB-738004] | 0 | 0 | 21 | 0 | 6 | 53 | 22 | 29 | 49 | 0 | 74 | 10 | 35 | 0 | 0 | 29 | 22 | 10 | 81 | 28
10 | O=C(Nc1cccc(C(F)(F)F)c1)c1cccc(Oc2ccc3nccn3n2)c1 | 51 | 0 | 2 | 9 | 100 | 0 | 0 | 8 | 6 | 31 | 32 | 0 | 0 | 17 | 16 | 12 | 36 | 7 | 26 | 0
11 | CCCC(=O)Nc1n[nH]c2ncccc12 [SB-601436] | 5 | 0 | 0 | 0 | 0 | 0 | 0 | 13 | 21 | 14 | 0 | 0 | 0 | 5 | 0 | 0 | 0 | 0 | 11 | 0
12 | C[C@@H]1CNc2c(sc3ccc4nc(-c5ccc(O)cc5)ccc4c23)C(=O)N1 | 99.9 | 26 | 7 | 17 | 17 | 48 | 1 | 23 | 51 | 0 | 67 | 13 | 0 | 62 | 92.7 | 61 | 0 | 27 | 34 | 52
13 | C[C@@H](Oc1cc(-n2cnc3cc(-c4cnn(C)c4)ccc32)sc1C(N)=O)c1ccccc1Cl [GSK580432] | 0 | 63 | 61 | 82 | 59 | 0 | 0 | 0 | 0 | 18 | 42 | 15 | 15 | 100 | 69 | 40 | 0 | 2 | 20 | 10
14 | COc1ccc(Nc2nccc(N3CCC(NC(=O)c4cccc(C#N)c4)C3)n2)cc1 (stereo not shown) [GSK1379730] | 0 | 1 | 0 | 0 | 9 | 0 | 0 | 0 | 0 | 8 | 8 | 0 | 0 | 24 | 9 | 0 | 17 | 0 | 5 | 3
15 | NC(=O)c1ccc(-c2cc3ncnc(SCC(=O)O)c3s2)cc1 | 0 | 0 | 8 | 0 | 0 | 0 | 0 | 34 | 9 | 0 | 38 | 0 | 0 | 0 | 0 | 39 | 0 | 6 | 28 | 12
16 | COc1cccc(CNC(=O)NC2CCN(c3ccnc(Nc4cc(OC)c(OC)c(OC)c4)n3)C2)c1 (stereo not shown) [GSK1379765] | 0 | 0 | 0 | 0 | 1 | 0 | 17 | 5 | 15 | 25 | 99.9 | 0 | 15 | 17 | 26 | 12 | 0 | 21 | 39 | 6
17 | Cc1ccn2nc(-c3ccc(F)cc3)c(-c3ccncc3)c2c1.Cl [GW457859] | 0 | 0 | 0 | 0 | 0 | 64 | 0 | 48 | 0 | 0 | 7 | 2 | 7 | 24 | 0 | 67 | 0 | 6 | 0 | 2
18 | CCNCC(Cc1ccccc1)NC(=O)c1cc(Br)c(-c2ccnc3[nH]ccc23)s1.Cl.Cl (stereo not shown) [GSK1383280] | 0 | 12 | 72 | 69 | 0 | 0 | 0 | 0 | 89 | 57 | 55 | 21 | 97.5 | 34 | 6 | 64 | 35 | 0 | 94.3 | 17
19 | Cc1ccc(CC(=O)N2CCc3cc(-c4cn(C)c5ncnc(N)c45)ccc32)cc1 [GSK2634758] | 0 | 2 | 0 | 0 | 12 | 8 | 0 | 0 | 0 | 22 | 99.9 | 0 | 7 | 27 | 86 | 6 | 18 | 0 | 52 | 12
20 | Cc1ccc(Nc2ccnc(Nc3ccc4c(c3)CS(=O)(=O)C4)n2)cc1O.Cl [GW579362] | 0 | 0 | 17 | 0 | 5 | 0 | 84 | 62 | 92 | 90.9 | 99.8 | 46 | 0 | 99.5 | 80 | 64 | 0 | 43 | 94.5 | 0
